USP30 block: blocks human USP30 ubiquitin-rhodamine cleavage | Q70CQ3 | purified USP30, Ub-rhodamine cleavage fluorescence | inhibition, % at 25 µM | 47,000 compounds, 5.3% hits
USP7 block: inhibitors of human USP7 deubiquitinase | Q93009 | purified USP7, Ub-rhodamine cleavage fluorescence | inhibition, % at 20 µM | 47,000 compounds, 0.3% hits | AID 1645854
USP17 block: inhibitors of human USP17 deubiquitinase. purified USP17, Ub-rhodamine cleavage fluorescence, 3 h. AID 1645855. inhibition, % at 50 µM. 47,000 compounds, 6.5% hits. A8MUK1
Target sequence (A8MUK1 whole entry, looked up): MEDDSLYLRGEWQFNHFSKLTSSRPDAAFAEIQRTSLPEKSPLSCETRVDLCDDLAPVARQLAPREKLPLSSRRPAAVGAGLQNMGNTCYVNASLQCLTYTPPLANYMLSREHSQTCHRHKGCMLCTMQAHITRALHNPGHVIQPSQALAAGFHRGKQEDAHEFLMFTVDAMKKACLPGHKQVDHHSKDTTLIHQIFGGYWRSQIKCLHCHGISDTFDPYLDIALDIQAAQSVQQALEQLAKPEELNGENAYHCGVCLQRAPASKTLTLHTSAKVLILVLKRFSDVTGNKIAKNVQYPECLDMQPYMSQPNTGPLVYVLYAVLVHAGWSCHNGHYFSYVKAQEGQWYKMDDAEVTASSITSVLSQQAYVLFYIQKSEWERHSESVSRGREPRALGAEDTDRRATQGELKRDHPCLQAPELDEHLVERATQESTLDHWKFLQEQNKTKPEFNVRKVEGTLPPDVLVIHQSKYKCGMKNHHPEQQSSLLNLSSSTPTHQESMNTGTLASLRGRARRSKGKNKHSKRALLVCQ
USP8 block: inhibitors of human USP8 deubiquitinase. P40818. purified USP8, Ub-rhodamine cleavage fluorescence, 30 min. inhibition, % at 20 µM. 47,000 compounds, 4.2% hits. AID 1645853
USP10 inh: blocks human USP10 ubiquitin-rhodamine cleavage; Q14694; purified USP10, Ub-rhodamine fluorescence, 60 min; inhibition, % at 20 µM; 47,000 compounds, 1.1% hits; AID 1645856
UCHL1 block: human UCHL1 deubiquitinase inhibition; AID 1645859; purified UCHL1, Ub-rhodamine cleavage fluorescence; 47,000 compounds, 0.2% hits; inhibition, % at 20 µM; P09936
The depositor's hits bear a star; · = no result given. Most compounds without a hit are left out; they make up all but 12% or so of the library. Cut-off read from the data, not from the text of the source: active = inhibition above about 30%; inactive = the rest.

SMILES	USP30 block	USP7 block	USP17 block	USP8 block	USP10 inh	UCHL1 block
COc1ccc(OC)c(NC(=O)Cn2cnc3c(c(C)c(C)n3-c3ccccc3)c2=O)c1	-47	3	-1	32*	0	8
CC1(C)Cc2c(sc3nc(SCc4ccc(Cl)c(Cl)c4)nc(N)c23)CO1	-15	-3	-5	-4	1	-2
Cc1sc(NC(=O)c2ccc(S(=O)(=O)N3CCc4ccccc4C3)cc2)c(C(N)=O)c1C	-21	5	8	-23	0	5
CCN(CC)c1ccc(NC(=O)c2cc(=O)[nH]c3ccccc23)cc1	-26	3	-7	17	-2	-1
O=C(Nc1cccc(S(=O)(=O)N2CCCC2)c1)c1ccc(OCC2CCCO2)cc1 (centres undefined)	19	-6	10	11	6	-1
CCn1cc(C(=O)NCc2ccc(F)cc2F)c(=O)c2ccc(C)nc21	24	1	41*	24	-4	0
CCCn1cc(C(=O)N2CCC3(CC2)CC2(CO3)Nc3ccccc3-n3cccc32)c(C)n1 (centres undefined)	5	-4	67*	94*	-3	7
c1ccc(CN(Cc2ccccc2)c2c3c(nc4ncnn24)CCC3)cc1	39*	-3	13	2	4	5
CN(C)S(=O)(=O)c1ccc(C(=O)Oc2ccc(-c3ccc(C#N)cc3)cc2)cc1	31*	9	18	14	4	3
Cc1ccc(C2C3=C(NCCN=C3c3ccccc3)C(=O)N2c2ccccc2)cc1 (centres undefined)	41*	-14	-6	7	-5	0
O=C1CC(c2nc3ccccc3n2CCOc2ccc(Cl)cc2)CN1c1ccccc1 (centres undefined)	72*	11	66*	87*	9	7
CC(C)CCn1c(=O)c2ccccc2n2c(CCC(=O)NCc3cccnc3)nnc12	19	-5	10	18	-1	3
CC(=O)c1ccc(NC(=O)N2C[C@@H]3C[C@H]2C[C@@H]3NC(=O)c2ccccc2)cc1	-19	-2	-9	-16	-4	-3
O=C(COC(=O)c1ccc(NS(=O)(=O)c2ccc(F)c(F)c2)cc1)Nc1ccc(OCc2ccccc2)cc1	1	4	7	2	53*	0
COC(=O)c1cccc(Nc2c(-c3ccc(OC)cc3)nc3cnccn23)c1	-122	-11	-53	-42	-7	-10
O=C(Nc1ccc(F)c(F)c1)c1cnc2ccccc2n1	-76	4	-10	11	-7	0
CCOc1ccc(C2=NCCNC3=C2C(c2ccccc2)N(c2ccccc2)C3=O)cc1 (centres undefined)	54*	8	7	30*	0	1
Cc1ncsc1-c1cc(C(=O)N2CCC[C@]3(C)NC(=O)CCC[C@H]23)ccn1	-30	-1	-2	9	-6	-1
O=C1CC(C(=O)Nc2ccccc2)n2nc(-c3ccccc3)cc2N1 (centres undefined)	34*	3	11	-21	4	4
O=C(Cn1cc(S(=O)(=O)Cc2ccccc2)c2ccccc21)Nc1ccccc1	-135	0	22	34*	-5	-8
Cc1nc2nc(C)c(CCC(=O)NCc3ccc(F)cc3)c(C)n2n1	13	2	2	8	1	0
O=C(Cn1cnc2cc3c(cc21)OCCCO3)N1CCCc2ccccc21	-79	-10	-8	37*	-4	-9
COc1cc(OC)c2c(C)c(CC(=O)Nc3cccc(C(C)O)c3)c(=O)oc2c1 (centres undefined)	7	·	30*	3	-1	4
COc1ccccc1CN(C(=O)c1ccco1)C(C(=O)NC1CCCC1)c1ccc(Cl)cc1 (centres undefined)	48*	-5	13	4	7	2
CCCC1Cc2c(sc3nc(SCc4ccccc4Cl)nc(N)c23)CO1 (centres undefined)	-2	-21	40*	-2	17	-3
SMILES	USP30 block	USP7 block	USP17 block	USP8 block	USP10 inh	UCHL1 block
CN1C(=O)CO[C@H](c2ccc(NC(=O)c3ccccc3)cc2)[C@H]1CO	19	5	14	4	2	1
C[C@@H]1CC[C@H]2C(CN3CCN(C(c4ccccc4)c4ccccc4)CC3)C(=O)O[C@]23[C@H]1CC[C@@]1(C)O[C@@H]31 (some centres undefined)	6	12	1	10	5	7
FC(F)(F)c1cccc(Nc2nc(-c3ccccn3)nc3ccccc23)c1	52*	13	74*	22	22	6
Cc1cc(=O)[nH]c2nnc(-c3cccc([N+](=O)[O-])c3)n12	-15	2	-25	-145	0	-1
Cc1ccc(S(=O)(=O)N(C)Cc2cc3cc(C)ccc3[nH]c2=O)cc1	·	5	57*	-5	-6	3
CN1CCc2c(sc3nc(SCC(=O)N4CCCCC4)nc(N)c23)C1	-321	-18	-50	-17	-6	-20
CCCCN1CC(c2nc3ccccc3n2CCOc2ccccc2OC)CC1=O (centres undefined)	16	-49	0	0	1	4
CC(C)c1cc(C(=O)N2CCOCC2)c(NC(=O)c2cccc(Oc3ccccc3)c2)s1	-14	-10	-10	-11	-4	-1
COc1ccccc1NC(=O)c1ccc(-c2csc(C)n2)cc1	·	2	41*	1	0	2
CCc1cc2c(=O)c(Oc3ccc(F)cc3)c(C)oc2cc1O	29	10	11	18	7	3
COc1ccc(Cl)c(NC(=O)C2CC(=O)Nc3cc(-c4ccccc4)nn32)c1 (centres undefined)	22	9	57*	32*	13	4
CC(=O)O[C@@H]1/C=C(/C)[C@H](OC(=O)c2ccc(O)cc2)C/C=C(/C)CCCC1(C)C	15	9	31*	12	18	8
O=S1(=O)C[C@H](NC2CCCC2)[C@@H](S(=O)(=O)c2ccc(Cl)cc2)C1	-46	-8	-25	-2	-6	-8
C/C(=N\N(C)S(=O)(=O)c1ccc(C)cc1)c1ccc(-n2cnnn2)cc1	-33	-47	-6	6	3	1
Clc1ccc(Oc2nc3ccccc3c3nnc(-c4ccc(Br)cc4)n23)c(Cl)c1	19	5	37*	5	4	3
COc1ccc(C(=O)O)cc1S(=O)(=O)N(C)CCc1cccnc1	24	5	3	3	1	-1
CCCn1c(C2CC(=O)N(c3cccc(C)c3)C2)nc2ccccc21 (centres undefined)	24	0	6	11	1	4
O=C(Nc1ccccc1)N1CCCN(c2c(Cl)cncc2Cl)CC1	32*	-4	20	27	2	4
Cc1nc(C)c(-c2ccn[nH]2)s1	-18	2	-4	-8	-2	-1
Cn1c(COc2cccc3cccnc23)nnc1SCC(=O)c1ccc(Cl)cc1Cl	-1	-54	15	58*	36*	5
NS(=O)(=O)c1ccc(CCNC(=O)COC(=O)c2cc(-c3ccc(Cl)cc3)nc3ccccc23)cc1	39*	6	30*	66*	-4	5

High-throughput results deposited in PubChem by Buhrlage Lab, Dana-Farber Cancer Institute and Novartis Institutes for BioMedical Research (Cambridge, Mass).
